# Source: ChEMBL document CHEMBL3988442, “University of Dundee, Small-Polar-MMV Screening Library” (2021)
# For some assays here: Potency and affinity values are given separately.
# Columns and labels:
# Set-up in all cases: scale not given: direction of the effect not stated beside the values
# [1] = target: Protein translocase subunit SecA (Escherichia coli (strain K12)) (UniProt P10408); experiment: Assay to Identify E. coli SecA ATPase Inhibitors; format: functional; conditions: 30 µM
# [2] = target: T1, Ubiquitin-activating enzyme e1, putative (Leishmania donovani (strain BPK282A1)) (UniProt E9BSI1); experiment: Leishmania donovani Ubiquitin Activating Enzyme (LdE1); format: functional; conditions: 30 µM
# T1 sequence (whole entry): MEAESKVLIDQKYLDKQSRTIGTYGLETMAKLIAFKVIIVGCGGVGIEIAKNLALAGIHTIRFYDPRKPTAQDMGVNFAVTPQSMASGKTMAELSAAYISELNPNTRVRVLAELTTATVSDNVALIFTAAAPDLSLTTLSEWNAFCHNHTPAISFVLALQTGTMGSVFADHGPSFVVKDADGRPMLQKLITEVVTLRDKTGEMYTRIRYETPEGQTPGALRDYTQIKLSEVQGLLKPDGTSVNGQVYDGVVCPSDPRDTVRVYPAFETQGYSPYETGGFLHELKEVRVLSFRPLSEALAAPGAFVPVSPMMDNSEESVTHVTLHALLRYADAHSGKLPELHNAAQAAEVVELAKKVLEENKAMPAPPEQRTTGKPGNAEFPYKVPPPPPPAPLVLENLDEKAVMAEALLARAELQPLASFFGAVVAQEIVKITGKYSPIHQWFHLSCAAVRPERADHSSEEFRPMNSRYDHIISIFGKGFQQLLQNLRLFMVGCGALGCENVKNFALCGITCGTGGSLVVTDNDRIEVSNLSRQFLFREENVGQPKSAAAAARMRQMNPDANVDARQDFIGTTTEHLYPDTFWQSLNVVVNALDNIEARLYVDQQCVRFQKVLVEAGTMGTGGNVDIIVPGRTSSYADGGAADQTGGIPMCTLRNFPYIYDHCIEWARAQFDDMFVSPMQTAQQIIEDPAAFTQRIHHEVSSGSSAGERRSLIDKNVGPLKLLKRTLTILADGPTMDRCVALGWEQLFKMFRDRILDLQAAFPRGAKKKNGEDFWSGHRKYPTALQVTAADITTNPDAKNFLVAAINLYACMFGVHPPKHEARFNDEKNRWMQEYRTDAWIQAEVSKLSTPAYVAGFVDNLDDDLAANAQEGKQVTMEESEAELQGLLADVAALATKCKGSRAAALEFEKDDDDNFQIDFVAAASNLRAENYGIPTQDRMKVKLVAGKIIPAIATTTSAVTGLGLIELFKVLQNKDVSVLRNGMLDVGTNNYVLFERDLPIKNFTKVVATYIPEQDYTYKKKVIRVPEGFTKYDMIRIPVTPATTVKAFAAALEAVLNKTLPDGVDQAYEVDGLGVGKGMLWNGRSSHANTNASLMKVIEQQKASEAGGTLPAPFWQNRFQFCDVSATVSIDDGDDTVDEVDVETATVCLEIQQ
# [3] = target: AMP-activated protein kinase, AMPK (Homo sapiens) (UniProt P54646+O43741+P54619+Q9UGJ0+Q9Y478+Q13131+Q9UGI9); experiment: AMP-dependent Kinase enzyme assay. An in vitro enzyme assay that detects ADP turnover that is directly proportional to AMPK activity. This uses naive AMPK that is activated during the assay with MK-8722; format: functional; conditions: 30 µM
# [4] = target: Sialic acid-binding Ig-like lectin 9 (Homo sapiens) (UniProt Q9Y336); experiment: Hs-Siglec9 ALPHAscreen SOP 20170721; conditions: 10 µM
# Trypanosoma cruzi = experiment: Trypanosoma cruzi phosphomannomutase and mannose-1-phosphate guanylyltransferase assay; format: functional; conditions: 10 µM
# [5] = target: T2, Arginase-2, mitochondrial (Homo sapiens) (UniProt P78540); experiment: in vitro enzyme assay to detect the production of urea directly proportional to the activity of Arginase II; format: functional; conditions: 33.3 µM; also: in the data most compounds retested in dose-response had high values
# T2 sequence (whole entry): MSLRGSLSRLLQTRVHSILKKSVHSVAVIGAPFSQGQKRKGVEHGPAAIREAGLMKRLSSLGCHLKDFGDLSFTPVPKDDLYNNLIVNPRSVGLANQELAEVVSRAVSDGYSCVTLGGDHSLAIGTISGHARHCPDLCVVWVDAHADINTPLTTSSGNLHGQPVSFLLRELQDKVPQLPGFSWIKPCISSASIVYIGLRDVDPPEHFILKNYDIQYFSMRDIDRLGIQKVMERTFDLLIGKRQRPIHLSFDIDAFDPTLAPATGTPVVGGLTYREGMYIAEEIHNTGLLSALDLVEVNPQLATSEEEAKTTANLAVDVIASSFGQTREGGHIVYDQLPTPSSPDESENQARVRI
# [6] = target: T3, Proteasome subunit beta (Trypanosoma cruzi) (UniProt O96673); experiment: Trypanosoma cruzi proteasome chymotrypsin-like activity (TcProtChymo) assay.; also: in the data most compounds retested in dose-response had high values; format: functional; conditions: 9.37 µM
# T3 sequence (whole entry): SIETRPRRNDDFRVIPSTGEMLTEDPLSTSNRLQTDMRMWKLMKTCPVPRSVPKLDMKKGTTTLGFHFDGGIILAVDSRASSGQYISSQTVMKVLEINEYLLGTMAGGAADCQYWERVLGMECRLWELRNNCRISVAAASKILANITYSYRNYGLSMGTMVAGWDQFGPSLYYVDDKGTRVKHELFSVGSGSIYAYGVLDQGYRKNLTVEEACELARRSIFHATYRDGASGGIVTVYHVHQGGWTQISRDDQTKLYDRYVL
# Homo sapiens = species: Homo sapiens; experiment: To identify inhibition of the IFN signalling (Jak-Stat) pathway via expression of an eGFP reporter gene under the control of an IFN-stimulated response element (ISRE) containing MxA promoter.; format: functional; conditions: 30 µM
# [7] = target: T4, Tyrosyl-tRNA synthetase, putative (Trypanosoma cruzi (strain CL Brener)) (UniProt Q4DSP6); experiment: Trypanosoma cruzi tyrosyl tRNA synthetase (TcYRS) _High Tyrosine SOP; format: functional; conditions: 30 µM; also: in the data most compounds retested in dose-response had high values
# T4 sequence (whole entry): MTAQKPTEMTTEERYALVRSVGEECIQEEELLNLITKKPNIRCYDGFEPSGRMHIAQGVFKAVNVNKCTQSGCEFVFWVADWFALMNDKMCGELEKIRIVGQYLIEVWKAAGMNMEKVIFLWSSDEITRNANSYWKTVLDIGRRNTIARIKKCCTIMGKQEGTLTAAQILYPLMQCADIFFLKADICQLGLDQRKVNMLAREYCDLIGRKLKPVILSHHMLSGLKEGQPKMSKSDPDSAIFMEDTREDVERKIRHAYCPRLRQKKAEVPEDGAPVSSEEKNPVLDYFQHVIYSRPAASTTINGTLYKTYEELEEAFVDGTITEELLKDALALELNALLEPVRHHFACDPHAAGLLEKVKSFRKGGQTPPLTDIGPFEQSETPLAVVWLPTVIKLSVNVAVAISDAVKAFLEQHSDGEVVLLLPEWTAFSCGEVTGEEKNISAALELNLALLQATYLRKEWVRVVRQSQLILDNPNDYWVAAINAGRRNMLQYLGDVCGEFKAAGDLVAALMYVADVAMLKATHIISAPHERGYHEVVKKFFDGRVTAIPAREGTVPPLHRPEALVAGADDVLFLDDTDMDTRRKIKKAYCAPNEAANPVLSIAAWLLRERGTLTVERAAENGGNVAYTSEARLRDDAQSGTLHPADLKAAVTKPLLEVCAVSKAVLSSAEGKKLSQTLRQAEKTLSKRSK
# [8] = target: T4, Tyrosyl-tRNA synthetase, putative (Trypanosoma cruzi (strain CL Brener)); experiment: Trypanosoma cruzi tyrosyl tRNA synthetase (TcYRS) SOP; format: functional; conditions: 30 µM
# [9] = target: Chromo domain-containing protein 1 (Saccharomyces cerevisiae (strain ATCC 204508 / S288c) (Baker's yeast)) (UniProt P32657); experiment: ScCHD-1 Enzyme Inhibition Assay; format: functional; conditions: 30 µM; also: in the data most compounds retested in dose-response had high values
# Sequence of Chromo domain-containing protein 1 (Saccharomyces cerevisiae (strain ATCC 204508 / S288c) (Baker's yeast)) (P32657 whole entry, the tested form may be a part): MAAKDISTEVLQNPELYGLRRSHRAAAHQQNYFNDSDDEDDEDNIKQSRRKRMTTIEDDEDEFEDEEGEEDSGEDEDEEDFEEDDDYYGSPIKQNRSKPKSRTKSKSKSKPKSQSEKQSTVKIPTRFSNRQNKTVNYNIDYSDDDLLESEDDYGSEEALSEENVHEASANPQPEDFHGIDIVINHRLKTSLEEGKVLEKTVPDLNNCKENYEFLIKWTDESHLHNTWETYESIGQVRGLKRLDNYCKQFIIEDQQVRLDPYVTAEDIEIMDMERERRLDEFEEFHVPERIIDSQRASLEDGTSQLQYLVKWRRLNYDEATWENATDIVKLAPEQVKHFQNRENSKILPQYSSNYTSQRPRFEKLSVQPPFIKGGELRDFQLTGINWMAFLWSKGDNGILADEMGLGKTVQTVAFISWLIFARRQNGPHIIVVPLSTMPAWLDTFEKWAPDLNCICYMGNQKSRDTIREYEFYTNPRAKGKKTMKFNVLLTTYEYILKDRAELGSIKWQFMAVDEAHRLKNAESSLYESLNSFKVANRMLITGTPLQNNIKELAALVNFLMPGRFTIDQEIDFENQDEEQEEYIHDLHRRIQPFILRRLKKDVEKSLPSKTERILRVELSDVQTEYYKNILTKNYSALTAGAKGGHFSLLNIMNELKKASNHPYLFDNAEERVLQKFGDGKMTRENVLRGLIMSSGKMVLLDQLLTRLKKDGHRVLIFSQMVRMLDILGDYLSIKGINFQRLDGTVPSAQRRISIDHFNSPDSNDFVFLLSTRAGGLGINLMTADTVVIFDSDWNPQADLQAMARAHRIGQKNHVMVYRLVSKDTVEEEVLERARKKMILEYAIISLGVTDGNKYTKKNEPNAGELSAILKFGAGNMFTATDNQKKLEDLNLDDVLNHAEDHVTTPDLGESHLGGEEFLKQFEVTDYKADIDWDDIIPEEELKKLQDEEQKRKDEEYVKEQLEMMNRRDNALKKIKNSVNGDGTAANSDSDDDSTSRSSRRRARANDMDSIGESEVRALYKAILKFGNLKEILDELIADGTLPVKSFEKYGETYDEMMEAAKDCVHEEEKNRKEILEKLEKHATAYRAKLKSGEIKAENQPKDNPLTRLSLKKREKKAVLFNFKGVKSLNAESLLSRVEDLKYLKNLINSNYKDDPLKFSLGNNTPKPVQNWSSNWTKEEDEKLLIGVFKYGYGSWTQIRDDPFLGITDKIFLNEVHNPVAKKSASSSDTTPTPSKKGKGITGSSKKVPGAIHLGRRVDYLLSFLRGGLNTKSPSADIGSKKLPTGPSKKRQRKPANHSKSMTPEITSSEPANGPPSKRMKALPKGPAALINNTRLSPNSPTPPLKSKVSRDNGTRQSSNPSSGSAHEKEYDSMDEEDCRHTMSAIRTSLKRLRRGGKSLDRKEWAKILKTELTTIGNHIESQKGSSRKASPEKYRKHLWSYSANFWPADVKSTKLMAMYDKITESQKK
# Sequence of Sialic acid-binding Ig-like lectin 9 (Homo sapiens) (Q9Y336 whole entry): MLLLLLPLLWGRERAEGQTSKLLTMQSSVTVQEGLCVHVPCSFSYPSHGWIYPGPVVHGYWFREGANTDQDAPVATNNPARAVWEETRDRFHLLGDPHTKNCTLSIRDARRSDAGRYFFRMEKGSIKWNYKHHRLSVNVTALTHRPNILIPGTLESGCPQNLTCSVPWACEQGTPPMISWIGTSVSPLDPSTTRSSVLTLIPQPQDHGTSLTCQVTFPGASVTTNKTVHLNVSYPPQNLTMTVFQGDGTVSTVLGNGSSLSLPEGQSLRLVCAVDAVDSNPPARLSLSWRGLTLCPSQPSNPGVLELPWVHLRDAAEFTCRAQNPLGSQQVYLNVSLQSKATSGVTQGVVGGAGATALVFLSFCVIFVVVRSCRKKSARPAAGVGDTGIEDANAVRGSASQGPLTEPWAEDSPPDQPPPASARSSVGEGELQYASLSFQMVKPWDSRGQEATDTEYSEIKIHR
# Sequence of Protein translocase subunit SecA (Escherichia coli (strain K12)) (P10408 whole entry): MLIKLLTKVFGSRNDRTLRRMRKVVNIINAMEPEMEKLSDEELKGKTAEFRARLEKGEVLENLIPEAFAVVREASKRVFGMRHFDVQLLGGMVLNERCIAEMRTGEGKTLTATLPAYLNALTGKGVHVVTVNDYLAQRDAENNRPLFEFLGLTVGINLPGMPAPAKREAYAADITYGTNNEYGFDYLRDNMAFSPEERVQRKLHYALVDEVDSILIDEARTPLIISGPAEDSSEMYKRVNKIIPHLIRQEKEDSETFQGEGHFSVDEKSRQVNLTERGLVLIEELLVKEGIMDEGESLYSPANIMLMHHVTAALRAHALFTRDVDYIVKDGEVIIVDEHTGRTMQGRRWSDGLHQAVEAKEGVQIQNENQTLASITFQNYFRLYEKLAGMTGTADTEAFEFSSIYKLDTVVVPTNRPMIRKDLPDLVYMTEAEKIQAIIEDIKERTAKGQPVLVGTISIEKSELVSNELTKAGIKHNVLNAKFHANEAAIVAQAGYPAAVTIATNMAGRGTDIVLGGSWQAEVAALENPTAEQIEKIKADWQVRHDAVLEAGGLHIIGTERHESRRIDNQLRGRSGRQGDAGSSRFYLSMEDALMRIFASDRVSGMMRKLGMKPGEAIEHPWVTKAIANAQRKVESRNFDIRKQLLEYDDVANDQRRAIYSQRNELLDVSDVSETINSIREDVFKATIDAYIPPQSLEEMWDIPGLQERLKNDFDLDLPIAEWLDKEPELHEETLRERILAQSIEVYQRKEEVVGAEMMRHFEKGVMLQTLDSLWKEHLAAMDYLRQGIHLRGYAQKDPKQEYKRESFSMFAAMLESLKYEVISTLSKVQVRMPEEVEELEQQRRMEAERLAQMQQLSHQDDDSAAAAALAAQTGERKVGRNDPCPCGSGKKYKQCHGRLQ
Structure (SMILES),Percent Effect [1],Percent Effect [2],Percent Effect [3],Percent Effect [4],Percent Effect (Trypanosoma cruzi),Percent Effect [5],Percent Effect [6],Percent Effect (Homo sapiens),Percent Effect [7],Percent Effect [8],Percent Effect [9]
COCCO[C@H]1CCN(C(=O)c2ccc[nH]2)[C@H]1Cc1ccncc1,-5.53%,0%,12.9%,1.19%,-3.74%,-2.1%,2.73%,-2.22%,3.19%,6.41%,0.525%
CCC1CN(CCC(=O)N(C)C)CCN1CCOC (configuration not stated),-1.46%,16.2%,-11.9%,3.32%,2.74%,-0.401%,5.04%,-13.9%,8.37%,25.9%,-3.8%
CC(O)CN1CCN(C(=O)c2ccc(Br)o2)CC1 (configuration not stated),-4.28%,15.8%,17.9%,-7.51%,-3.57%,3.45%,8.69%,22.7%,4.41%,9.76%,-12.7%
CCOC(C)c1nc(CN2CCN(c3nccc(C)n3)CC2)cs1 (configuration not stated),-1.18%,0%,-0.85%,-1.42%,0.386%,-0.476%,10.2%,-0.937%,-3.7%,2.44%,-2.47%
CCN1CCC(NC(=O)CN2CCc3c(ncn3C)C2)CC1,-4.55%,6.33%,-3.84%,-0.206%,-3.59%,6.24%,9.43%,10.1%,-7.29%,0%,-5.67%
CCN1CCN(C2CCN(Cc3c(C)noc3C)CC2)C1=O,-8.32%,15.2%,-5.02%,13.7%,4.44%,-0.38%,6.8%,3.4%,6.4%,16.5%,-7.48%
COc1ccc(-c2noc(CNC(C)Cn3cccn3)n2)c(OC)c1 (configuration not stated),-5.86%,31.6%,-3.12%,-7.44%,2.15%,-2.52%,9.9%,17.3%,5.42%,25.9%,-11.8%
CCS(=O)(=O)CC(=O)NC(c1ccc(F)cc1)C1CCCC1 (configuration not stated),-5.43%,0%,132%,2.49%,-4.58%,-2.37%,17%,6.16%,3.19%,5.2%,-4.36%
Cc1nc(CN2C(=O)CC[C@@H]3[C@H]2CCN3C(=O)NC2CC2)cs1,1.26%,16.2%,-5.26%,-11.1%,-3.23%,0.955%,10.2%,16.1%,1.08%,12.8%,-6.62%
O=C(CCc1ccccn1)N1CCN(C(=O)CC2CCCCC2)CC1,-6.55%,15.6%,-6.12%,-12.3%,4.41%,-5.68%,10.9%,4.51%,5.71%,18.8%,-18.5%
O=C(c1ccccn1)N1CCn2cnc(COCC3CC3)c2C1,-2.21%,0%,3.19%,4.7%,-2.86%,3.23%,9.57%,-0.697%,-10.6%,-16.7%,-11%
CC(NC(=O)NCc1ccc(Cl)s1)c1ccccn1 (configuration not stated),-1.22%,11.4%,6.06%,1.35%,-3.38%,2.37%,5.49%,12.4%,3.12%,15.2%,-12.8%
Cc1cc(C)n(CC2CCCN2CC(=O)N(C)C)n1 (configuration not stated),-2.72%,-2.7%,-5.85%,20%,-2.92%,-4.01%,9.19%,3.86%,-0.493%,1.24%,-0.0682%
CCn1cnnc1CNC(=O)N1CCN(c2nc(C)c(C)s2)CC1,-8.34%,10.4%,-7.32%,12.2%,4.68%,-4.27%,0.676%,-2.89%,5.83%,19.5%,-9.23%
COCCn1cc(C(=O)N2CCCC2c2cc(C)no2)ccc1=O (configuration not stated),-2.03%,8.11%,1.75%,2.51%,-0.965%,2.38%,9.48%,1.94%,7.94%,12.2%,-3.51%
Cc1cnn(CC2CCCN2C(=O)c2cc3ccccc3[nH]2)c1 (configuration not stated),-8.63%,13%,-0.229%,-0.244%,7.74%,-1.05%,7.2%,1.95%,3.81%,11.8%,-12.1%
CC(C(=O)N1CCc2ccccc2C1)n1cc(Br)cn1 (configuration not stated),-0.393%,0%,-6.91%,6.63%,4.42%,-6.9%,7.82%,19.8%,4.3%,13.6%,-3.62%
COc1ccc(C2=CCN(C(=O)C3CCN(C)C(=O)C3)CC2)cc1 (configuration not stated),-3.77%,15.8%,2.43%,-4.29%,9.06%,1.8%,7.19%,6.58%,7.39%,16.1%,-5.39%
Cn1cc(-c2csc(CN3CCOCC3)n2)cn1,2.9%,4.17%,-3.9%,1.67%,0.0972%,8.39%,1.58%,-3.07%,-1.05%,2.56%,-1.39%
Cc1nsc(C(=O)N2CCc3ccccc3C2)n1,-7.16%,13%,-4.33%,-9.01%,4.44%,-1.94%,5.22%,3.35%,3.17%,8.97%,-9.64%
CCc1ccc(C(=O)N2CCCC(n3cncn3)C2)o1 (configuration not stated),-10.1%,-4.17%,-1.09%,-2.11%,-2.82%,-2.21%,7.37%,4.2%,3.16%,-2.56%,3.19%
CCCc1n[nH]c(C2CN(C(=O)CCCn3cccn3)CCO2)n1 (configuration not stated),-4.8%,-4.17%,-0.0148%,-2.33%,-2.82%,-0.883%,7.89%,-2.8%,-1.05%,-2.56%,5.04%
